The values that follow come from PubChem BioAssay (NCI).

About 83,000 compounds went through this panel and 20% of them were active in at least one assay; those are over-represented in the sample as a whole.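 Results are percent growth after 48 hours of single-concentration exposure. 100 means growth as in untreated cells, lower positive values show inhibition; negative values down to -100 show cell death.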 Values without a mark were called inactive. The source made the active and inactive calls. How the source made its calls: active means growth percent below 10; inactive means the rest.

Holding throughout (test): NCI-60 one-dose screen, 48 h (100 = growth as untreated, 0 = no growth, -100 = all killed)
Common to all, as to details: 10 µM unless noted

Test [1] concerns HCT-15 colon.
In test [2] the test system is HT29 colon.
Test [3] deals with SNB-75 CNS.
For test [4], the system named is SNB-19 CNS.
Test [5] relates to U251 CNS.
The test system of test [6] is SK-MEL-5 melanoma.
Test [7] deals with UACC-62 melanoma.
The test system of test [8] is LOX IMVI melanoma.
For test [9], the system named is SK-MEL-28 melanoma.
The test system of test [10] is SK-MEL-2 melanoma.
The subject of test [11] is EKVX NSCLC.
Test [12] has as its system SN12C renal.
Test [13] relates to UO-31 renal.
For test [14], the system named is ACHN renal.
Test [15] relates to CAKI-1 renal.
For test [16], the system named is A498 renal.
The test system of test [17] is CCRF-CEM leukemia.
The test system of test [18] is MOLT-4 leukemia.
Test [19] concerns TK-10 renal.
Test [20] concerns PC-3 prostate.

With `COc1ccc(/C=C/c2nc(Nc3ccc(Cl)cc3)c3ccccc3n2)cc1`, the growth in test [1] is 34.8%; in test [2], 48.3%; in test [3] it was 61.7%; in [4] it was 64.4%; in [5], 45.7%; in test [6] it was 69.7%. For the same molecule, the growth in test [7] is 14.3%; in test [8], 18.4%; in test [9] it was 90.2%; in test [10], 89.2%; in test [11], 81.8%; in [12], 38.5%. The growth was 34.3% in test [13]; 49.4% in [14]; 56.5% in test [15]; 16.6% in test [16]; 8.06% (active) in test [17]; 32.1% in test [18].
For `O=C(CCN1CCCC1)Nc1ccc2c(NCCc3ccccc3)c3ccccc3nc2c1`, the growth in [1] was 12%; in [2], 4.99% (active); in [3], -70.8% (active); in test [4], -17.9% (active); in test [5], -24% (active); in test [6], 11.2%. Further, the growth in [7] is -55.1% (active); in test [8], -68% (active); in [9], -17.4% (active); in test [10], -58.8% (active); in test [11] it was -4.89% (active); in test [12] it was -12.5% (active). In addition, the growth in [13] is -10.8% (active); in test [19] it was 3.29% (active); in [14], 11%; in test [15], 4.47% (active); in test [17] it was -9.81% (active); in test [18], -17.6% (active).
Regarding `O=Cc1cc2ccccc2nc1Oc1ccc(C(F)(F)F)cc1`, the growth was 80.8% in test [1]; 94.1% in test [2]; 83.2% in test [3]; 90.7% in test [4]; 81.6% in test [5]; 67.8% in test [20]. The growth in [6] is 94.5%; in [8], 74.3%; in test [9] it was 107%; in test [10] it was 101%; in test [11] it was 82.4%; in test [12], 70.5%. The growth in [13] was 35.1%; in [19], 98%; in test [14], 87.7%; in test [15], 63.4%; in test [17], 6.98% (active); in test [18] it was 60.5%.
As to `CC(C)N1C(=O)S/C(=C2/SC(=O)N(C(C)C)C2=O)C1=O`, the growth is 95.9% in [1]; 102% in test [2]; 64.8% in test [3]; 96.3% in test [5]; 98.2% in [20]; 93.9% in test [6]. The growth in test [7] was 91.6%; in test [8], 91.9%; in test [9], 105%; in test [10], 98.7%; in test [11], 85.5%; in test [12] it was 94.8%. The growth is 87.7% in test [13]; 89.9% in test [19]; 102% in [14]; 98.8% in [15]; 89.5% in test [16]; 38.9% in test [17]. In addition, the growth in test [18] was 99.4%.
Regarding `COc1cc(/C(C)=C(\c2ccc(Cl)cc2)c2ccc(OCCN3CCCC3)cc2)ccc1F`, the growth in test [1] is 7.9% (active); in test [2], 8.92% (active); in [3] it was 84.2%; in test [5], 46.1%; in [20], 53%; in [6], 49.9%. In addition, the growth in [7] is 58%; in [8], 46%; in [9], 69.3%; in [10] it was 98.8%; in [11] it was 74%; in test [12], 70.2%. Besides, the growth in [13] is 39.7%; in [19], 69.3%; in [14], 83.1%; in test [15] it was 65.2%; in [17] it was 37.6%; in [18] it was 32.6%.
In the case of `COc1cc(/C=C\c2cc(/C=C\c3ccc(O)c(OC)c3)n(C(=O)COc3ccccc3)n2)ccc1O`, the growth was 9.64% (active) in [1]; -33.2% (active) in [2]; 22.7% in test [3]; 8.81% (active) in [5]; 8.49% (active) in test [20]; -28.8% (active) in [6]. Also, the growth in test [7] was 4.88% (active); in test [8] it was 3.23% (active); in test [9], 18.4%; in test [10], -18.7% (active); in test [11] it was 28.1%; in test [12] it was 15.7%. In addition, the growth in [13] was 0.475% (active); in test [19] it was 12.7%; in test [14], 18%; in test [15] it was 24.2%; in test [16], 11.2%; in [17], 6.79% (active).
As to `CSc1nc2sc3cccc(Cl)c3n2c(=N)c1C#N`, the growth in test [1] was 111%; in [2], 113%; in test [3], 103%; in [5], 95.6%; in [20], 90.8%; in test [6] it was 95.4%. Also, the growth in test [7] was 90%; in test [8], 93.7%; in test [9], 115%; in [10] it was 105%; in test [11] it was 90.1%; in [12], 101%. Moreover, the growth was 68.5% in test [13]; 123% in test [19]; 95% in test [14]; 86% in [17]; 90% in [18].
With `CCCCNC(=O)Oc1ccc(/C(=C(\C)c2ccccc2)c2ccc(OCCN3CCCCC3)cc2)cc1`, the growth is 9.66% (active) in test [1]; 0.947% (active) in [2]; 84.6% in test [3]; 50.7% in [5]; 55.3% in test [20]; 68.9% in test [6]. Besides, the growth in test [7] is 41.8%; in test [8], 62%; in [9], 46.7%; in test [10], 72.7%; in test [11] it was 76.2%; in test [12] it was 70.7%. For the same molecule, the growth in test [13] is 40.4%; in [14], 90.1%; in test [15], 46.9%; in [17], 66.3%; in test [18], 53.8%.
